# ALDH1A1 inh – qHTS Assay for Inhibitors of Aldehyde Dehydrogenase 1 (ALDH1A1); AID 1030, 2008; Aldehyde dehydrogenase 1A1 (Homo sapiens), P00352; 220,000 compounds, 7.3% hits; Potency, µM (highest dose often 75.3 µM), inactives show at the top dose activity, negative = inhibition, usual class: inhibitors; Purified ALDH1A1, NADH fluorescence, propionaldehyde substrate;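 further: potency means the concentration at half of the fitted maximal effect; plate controls were no enzyme wells and a reference inhibitor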
# Lamin A splicing – qHTS Assay for Modulators of Lamin A Splicing. HeLa LMNA splicing GFP/RFP minigene ratio, 48 h. Potency, µM (top dose mostly 46.1 µM), inactives show at the top dose ratio change, negative = inhibition, actives largely listed as inhibitors. 200,000 compounds, 0.01% hits. AID 1487, 2009; active means well fitted inhibition curve with a large enough effect in the signal ratio, with a control signal flat, not every such curve was filed as active; inconclusive means small, poorly fitted or top-dose-only effect, or effect the other way, or a change in a side signal; the % refers to the signal ratio; further: potency means the concentration at half of the fitted maximal effect
#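 S3 HeLa cells stably expressing lamin A-EGFP splicing minigene plus DsRed2, 600 cells/well, 48 h compound exposure at 37C. Laser-scanning cytometry; analysed as GFP (500-530 nm)/RFP (575-640 nm) total intensity ratio; 0.5% DMSO vehicle.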
# HPGD inh – qHTS Assay for Inhibitors of HPGD (15-Hydroxyprostaglandin Dehydrogenase) | 15-hydroxyprostaglandin dehydrogenase [NAD(+)] (Homo sapiens), P15428 | purified HPGD, NADH fluorescence kinetic, PGE2 substrate | Potency, µM, for the others: top-dose activity change, negative = inhibition, usual class: inhibitors | 150,000 compounds, 4.3% hits; further: potency means the concentration at half of the fitted maximal effect
#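 NADH formation kinetics: reaction with 30 uM PGE2 and 1 mM NAD+ (final), 20 nM enzyme, Tris-HCl pH 8 with Tween 20, after 15 min compound preincubation at room temperature. Fluorescence change, last versus first of five reads.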
# 12-hLO inh – qHTS Assay for Inhibitors of 12-hLO (12-human lipoxygenase); Polyunsaturated fatty acid lipoxygenase ALOX12 (Homo sapiens), P18054; purified 12-hLO, xylenol orange hydroperoxide absorbance; Potency, µM (highest dose often 57.1 µM), inactives show at the highest dose activity change, negative = inhibition, hits mostly inhibitors; 150,000 compounds, 0.12% hits; AID 1452, 2008; active means well fitted inhibition curve with a large enough effect; inconclusive means small, poorly fitted or top-dose-only effect; further: potency means the concentration at half of the fitted maximal effect; nearly all actives have a fitted effect of over 55% in size
# Target sequence (P18054 whole entry, looked up): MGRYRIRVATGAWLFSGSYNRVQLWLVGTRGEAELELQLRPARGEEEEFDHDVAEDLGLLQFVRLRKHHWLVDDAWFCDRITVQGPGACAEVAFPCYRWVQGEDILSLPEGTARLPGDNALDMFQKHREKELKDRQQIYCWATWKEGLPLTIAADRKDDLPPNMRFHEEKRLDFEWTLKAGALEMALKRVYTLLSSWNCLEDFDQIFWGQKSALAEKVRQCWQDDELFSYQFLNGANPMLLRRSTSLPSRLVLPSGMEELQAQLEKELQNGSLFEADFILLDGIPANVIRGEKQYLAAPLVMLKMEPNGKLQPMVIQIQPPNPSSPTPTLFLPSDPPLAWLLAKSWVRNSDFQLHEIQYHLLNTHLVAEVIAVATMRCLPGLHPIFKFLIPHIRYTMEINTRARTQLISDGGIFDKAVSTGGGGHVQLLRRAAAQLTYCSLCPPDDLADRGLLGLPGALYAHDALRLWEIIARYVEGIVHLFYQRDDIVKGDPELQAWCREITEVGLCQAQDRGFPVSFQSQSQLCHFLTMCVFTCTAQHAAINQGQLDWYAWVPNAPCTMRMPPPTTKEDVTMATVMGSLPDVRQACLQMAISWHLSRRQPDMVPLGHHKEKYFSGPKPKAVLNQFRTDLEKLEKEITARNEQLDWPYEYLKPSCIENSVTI
#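 150 nM 12hLO, 25 mM Hepes pH 7.0 + 0.01% Triton X-100; cpd preinc 15 min RT; 40 uM arachidonic acid, 30 min RT; Fe-XO 30 min; A573/A405 ratio as read-out.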
# PNC inhibitor – High Content Assay for Compounds that inhibit the Assembly of the Perinucleolar Compartment; PC3M PTB-GFP, PNC prevalence imaging, 16 h; stronger effect = lower value; activity change (PNC), negative = inhibition, % at 10 µM; 140,000 compounds, 3.1% hits; AID 2417, 2010;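 active means readout at or below -70, meaning at least 70% loss of cells showing the perinucleolar compartment, a nuclear body marking cancer cells; inconclusive means readout between -30 and a set limit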;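 further: plate controls were DMSO wells for no effect and camptothecin positive control wells for full effect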
#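 Compounds are pinned in duplicate onto adhered PC3M cells stably expressing GFP-tagged PTB and incubated 16 h at 37 C. Cells are then fixed, nuclei stained with Hoechst, and PNC-positive cells counted.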
# Numbers without * were called inactive; ? = inconclusive; . = not tested or not shown; ! = not confirmed by another sample; [ ] = dose if it differs, or a comment. In the library only some 10% were active in any assay of this set; here they are far more common. Unless noted, the call rests on the fitted dose curve; in most records, active means well fitted inhibition curve with a large enough effect (not every such curve was filed as active); inconclusive means small, poorly fitted or top-dose-only effect, or another doubt; inactive means no such curve, though single readings can be large or run the other way. Unless noted, on the % scale 0 is the no-effect control and ±100 the full control effect.
SMILES,ALDH1A1 inh,Lamin A splicing,HPGD inh,12-hLO inh,PNC inhibitor
COc1ccc(Nc2c([N+](=O)[O-])ccc3c2=NC2(CCCCC2)N=3)cc1,7.1µM*,-6%[46 µM],.,.,.
COc1ccc(Cl)cc1NC(=O)c1cc(C)nc2c1c(C)nn2-c1ccccc1,.,-3%[46 µM],.,.,.
COC(=O)CS(=O)(=O)c1nnc([C@H](Cc2ccccc2)NC(=O)OC(C)(C)C)o1,8.9µM*,?,11µM*,-6%,?
CC(=O)c1cccc(NC(=O)CC2S/C(=N/N=C/c3ccccc3)NC2=O)c1 (stereo not drawn),-5%,-1%[46 µM],.,.,.
COC(=O)c1cc(OC)c(OC)cc1N=CC1=C(O)CC(C)(C)CC1=O,1µM*,-8%,?,0%,5
CCOC(=O)c1c(-c2ccc(OC)cc2)csc1/N=C/C1=C(O)CCCC1=O,2.2µM*,?,-7%,-4%,?
O=C(Nc1ccccc1)c1nnsc1S(=O)c1ccc(Cl)cc1 (stereo not drawn),1.8µM*,?,7.9µM*,?,-18
O=C(CCl)NCc1cc(-c2ccc(Cl)cc2)no1,22µM*,.,.,.,.
Cc1ccc(CN(Cc2ccco2)c2cnc(S(C)(=O)=O)nc2C(=O)Nc2ccccc2Br)o1,.,1%[46 µM],.,.,.
Cc1cccc(N(C)C(=O)CSc2nc3ncccc3o2)c1,.,-29%[46 µM],.,.,.
CC(=O)OCC1O[C@@H](O[C@@H]2C[C@H]3C(C)(C)[C@H](OC(C)=O)CC[C@]3(C)[C@H]3CC[C@]45C[C@]4(CC[C@H]5[C@@H](C)C[C@@H](O)[C@H](O)C(C)(C)O)[C@@]32C)[C@H](O)[C@@H](O)[C@@H]1O (stereo partly drawn),-6%,?,-13%,16%,-115*
Cc1[nH]n(-c2cccc3ccccc23)c(=O)c1/C=N/c1sc2c(c1C#N)CCC2,5µM*,-1%,?,-16%,31
CC(=O)Nc1ccccc1-c1nc2ccc(C(=O)N3CCN(c4cccc(C)c4)C(C)C3)cc2[nH]c1=O (stereo not drawn),-2%,-11%,-14%,-1%,?
COc1ccc2[nH]cc(CCNS(=O)(=O)c3ccccc3)c2c1,?,5%[46 µM],.,.,.
O=C(N/N=C/c1ccc(O)cc1)c1ccc(NC(=O)c2ccccc2Br)cc1,?,5%,14µM*,-6%,-17
COc1cccc(-c2cc(NCc3cccc(C)c3)ncn2)c1,-7%,-14%,.,.,.
CN(C)CCCN1c2ccccc2Sc2ccc(Cl)cc21,0%,?,-4%,9%,-110*!
CC(C)(C)C(=O)CNS(=O)(=O)c1ccc(S(=O)(=O)NC2CCCC2)cc1,?,?,-2%,1%,-82*
Cc1ccc2c(c1)NC(=O)C(CC(=O)NCc1ccc(F)cc1)O2 (stereo not drawn),11%,-1%,-9%,-3%,15
COCCCNC(=O)CCCOc1ccccc1,-11%,9%,14µM*,-4%,?
Cc1ccc(CNc2nc(-c3ccco3)nn2C(=O)c2ccccc2[N+](=O)[O-])cc1,.,-1%[46 µM],.,.,.
Cc1cc(C)cc(NC(=O)CCNS(=O)(=O)c2ccc3c(c2)oc(=O)n3C)c1,2%,0%,-6%,-2%,-100*
Nc1c2c(nc3ccccc13)CCC[C@H]2O,.,.,.,-2%,.
Cc1ccccc1-c1cc(C(=O)Nc2nc3c(s2)CCCC3)c2ccccc2n1,?,6%,?,-27%,-100*
CN(C)C(=O)c1ccc(-c2ccc3ncnc(N4CCOCC4)c3c2)cc1,-13%,?,.,.,.
SMILES,ALDH1A1 inh,Lamin A splicing,HPGD inh,12-hLO inh,PNC inhibitor
Cc1ccc(SCC(=O)Nc2ccc3oc(-c4cccc(Cl)c4)nc3c2)cc1,.,2%[46 µM],.,.,.
CN1CC(c2ccccc2Cl)C2(COc3ccccc3C2=O)C12C(=O)Nc1ccccc12 (stereo not drawn),1.4µM*,?,?,-7%,?
CSc1ccc(S(=O)(=O)NCc2ccc(Cl)cc2Cl)cc1,25µM*,1%,-7%,-13%,?
N#CCCN(C(=O)CN1C(=O)NC2(CCCC2)C1=O)c1ccccc1F,7.9µM*,10%,-10%,6%,37
Cc1nc2ccccn2c1C(=O)N/N=C/c1cc(C)n(-c2ccc(Cl)cc2)c1C,?,-10%,?,-1%,-100*
CCOC(=O)Cn1c(=N)n(CCOc2cccc(C)c2)c2ccccc21,6%,-1%,-1%,0%,-97*
Cc1ccc(C)c(OCCn2cc(/C=C(\C#N)C(=O)NCc3ccco3)c3ccccc32)c1,30%,-1%,18%,0%,-86*
CCOC(=O)C1=C(c2ccccc2)OC(N)=C(C#N)C1c1ccc(Br)s1 (stereo not drawn),-4%,-27%,-14%,-5%,-17
O=C(N/N=C/C1CC2CCC1C2)c1c[nH]c2ccccc12 (stereo not drawn),14µM*,?,.,.,.
O=c1c(-c2ccccc2)nc2cnc(N3CCOCC3)nc2n1-c1ccccc1,?,.,?,0%,.
Cc1cccc(CSC(=N)N)c1,8%,0%,.,2%,-115*
CCC(=O)N1CCc2cc(S(=O)(=O)NC(C(=O)NC(C)c3ccccc3)C(C)C)ccc21 (stereo not drawn),17%,6%,-4%,-2%,?
CCN(CC)S(=O)(=O)c1ccc(-c2nnco2)cc1,-2%,-8%,-10%,-4%,-100*
COc1ccc(NS(=O)(=O)c2ccc(N3CCOCC3)c(NC(=O)c3ccccc3Cl)c2)cc1,7%,-1%,-11%,1%,24
CN(C)c1ccc(/C=C/c2ccc3c4ccccc4ccc3[n+]2-c2ccccc2)cc1,13µM*,?,.,.,.
Cc1ccc(-c2cn3c(n2)sc2cc(C(=O)N4CCCCC4)ccc23)cc1,.,-8%[46 µM],.,.,.
Cc1ncsc1C(=O)N1CCCC(CNS(=O)(=O)c2cccs2)C1 (stereo not drawn),-14%,9%[46 µM],.,.,.
FC(F)(F)c1ccc(Cl)c(N/N=C/c2ccc(N3CCOCC3)s2)c1,4.5µM*,-7%,?,-28%,-3
COc1ccccc1NS(=O)(=O)c1cc(NC(=O)c2ccncc2)ccc1N1CCCC1,11µM*,-20%[46 µM],.,.,.
Cc1ccc(S(=O)(=O)Nc2cc(C(=O)NCCN3CCCC3)ccc2N2CCCCC2)cc1,?,12%[0.0737 µM],-31%,1%,-18
Cc1ccccc1C(=O)Nc1cccc(OCc2cc(=O)n3cccc(C)c3n2)c1,.,-17%[46 µM],.,.,.
